In paper PMC4336329 (PLoS ONE, 2015):
In all, about 310,000 compounds went through this assay and about 14,000 (4.5%) showed an effect of 50% or more. Effects have a minus sign here. The sample as a whole holds a higher share of strong results than the screen did.

biological target: human ether-à-go-go-related gene (hERG) potassium channel (human, UniProt Q12809); assay: primary screen, population patch clamp on CHO cells stably expressing hERG; higher = less effect of the substance
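Further: peak tail current of the secondary pulse compared with the same well before compound.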

Sequence of human ether-à-go-go-related gene (hERG) potassium channel (Q12809 whole entry, looked up): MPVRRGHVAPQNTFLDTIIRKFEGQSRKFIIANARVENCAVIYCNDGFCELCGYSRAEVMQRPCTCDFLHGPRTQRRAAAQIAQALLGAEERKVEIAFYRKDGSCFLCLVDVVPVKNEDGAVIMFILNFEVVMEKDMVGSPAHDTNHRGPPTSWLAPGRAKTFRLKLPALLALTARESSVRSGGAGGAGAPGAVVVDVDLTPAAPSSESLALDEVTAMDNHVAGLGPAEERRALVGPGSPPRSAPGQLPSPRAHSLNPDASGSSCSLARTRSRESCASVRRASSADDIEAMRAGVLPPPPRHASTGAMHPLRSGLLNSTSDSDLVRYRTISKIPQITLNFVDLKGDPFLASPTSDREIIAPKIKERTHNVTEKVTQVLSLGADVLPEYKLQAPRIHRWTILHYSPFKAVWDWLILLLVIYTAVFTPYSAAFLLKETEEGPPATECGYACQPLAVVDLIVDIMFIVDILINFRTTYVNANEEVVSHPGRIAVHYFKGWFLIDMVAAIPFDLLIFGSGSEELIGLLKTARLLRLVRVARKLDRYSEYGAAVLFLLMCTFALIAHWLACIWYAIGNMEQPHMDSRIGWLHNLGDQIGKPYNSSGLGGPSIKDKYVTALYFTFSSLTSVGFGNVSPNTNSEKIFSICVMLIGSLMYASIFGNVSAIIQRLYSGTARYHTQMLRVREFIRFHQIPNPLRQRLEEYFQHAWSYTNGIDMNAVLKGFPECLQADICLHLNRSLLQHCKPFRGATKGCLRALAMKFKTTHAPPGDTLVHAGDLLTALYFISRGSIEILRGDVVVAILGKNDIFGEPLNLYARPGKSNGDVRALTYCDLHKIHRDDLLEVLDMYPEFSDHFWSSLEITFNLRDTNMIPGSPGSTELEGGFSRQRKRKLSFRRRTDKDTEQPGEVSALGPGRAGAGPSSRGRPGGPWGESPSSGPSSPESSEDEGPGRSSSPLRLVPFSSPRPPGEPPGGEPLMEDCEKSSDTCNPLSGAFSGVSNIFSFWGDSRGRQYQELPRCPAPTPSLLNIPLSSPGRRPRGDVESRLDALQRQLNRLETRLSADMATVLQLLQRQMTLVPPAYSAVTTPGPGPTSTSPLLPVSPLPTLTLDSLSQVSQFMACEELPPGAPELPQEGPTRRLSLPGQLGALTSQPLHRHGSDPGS

In order of falling “hERG current change (%, negative = inhibition) at 10uM” value:
1. Cc1ccccc1CN1CCc2cc([N+](=O)[O-])ccc21  19.1%
2. CCc1noc(C)c1C(=O)N1CCCC(C(=O)c2cc(F)ccc2OC)C1 (stereo not shown)  18.6%
3. N/C(=N\OC(=O)N1CCOCC1)c1ccc(Br)cc1  17.6%
4. CCOC(=O)c1oc2ccccc2c1NC(=O)c1ccccc1OC  16.6%
5. Cc1ccc(OCc2nnc(SCC(=O)N3CCc4ccccc43)n2C)cc1  16.4%
6. CCn1c(SCC(=O)Nc2cccc(NC(C)=O)c2)nnc1-c1ccco1  14.8%
7. COc1cccc(CNc2nc(SC)ncc2CO)c1  14.5%
8. COc1ccccc1C(=O)C1CCCN(C(=O)c2ccccn2)C1 (stereo not shown)  12.4%
9. CCCn1nc(NC(=O)CC(C)C)c2cc3ccccc3nc21  12%
10. O=C(Cn1nnc(-c2ccccc2F)n1)OCC(=O)c1ccccc1  10.9%
11. O=C(COc1ccccc1)N1CCN(c2ncccn2)CC1  10.5%
12. COc1ccccc1C(=O)NCc1ccco1  9.61%
13. Cc1ccc(OCC(=O)NCCNC(=O)COc2ccc(C)cc2)cc1  9.34%
14. O=C(c1ccc(NC2=NC3CS(=O)(=O)CC3S2)cc1)N1CCN(c2ccc(F)cc2)CC1 (stereo not shown)  6.4%
15. CCn1cc(C(=O)O)c(=O)c2cnc(N3CCN(C(=S)Nc4ccccc4C(F)(F)F)CC3)nc21  6.26%
16. CC(NC(=O)/C(C#N)=C/c1ccc(Cl)c([N+](=O)[O-])c1)c1ccccc1 (stereo not shown)  4.7%
17. CN1C[C@H](CO)C=C2c3cccc4[nH]cc(c34)C[C@H]21  4.32%
18. C[NH+](C)CC(C)(C)CNS(=O)(=O)c1ccc(Cl)c(Cl)c1.[Cl-]  4.29%
19. C=CCNC(=S)NC(=O)c1ccc(C)c(Br)c1  3.39%
20. CC(=O)N1c2ccccc2CCc2ccc([N+](=O)[O-])cc21  2.5%
21. Cc1ccc(OCC(=O)NCCN2CCCC2)cc1.Cl  2.48%
22. COc1ccc(F)cc1C(=O)C1CCCN(C(=O)C2=C(C)OCCO2)C1 (stereo not shown)  1.15%
23. CC(=O)c1c(C)nc(-c2ccc3c(c2)OCO3)n1O  0.643%
24. CCN(CC)C(=O)Nc1ccc(C(=O)OC)cc1  -1.77%
25. Cc1cc(C(=O)N2CCCC(C(=O)c3cccc4ccccc34)C2)nc(C)n1 (stereo not shown)  -2.09%
26. c1ccc2c(c1)SCc1nnc(-c3ccncc3)n1-2  -2.6%
27. Cc1ccc(S(=O)(=O)N/N=C/c2cn(C)nc2C)cc1  -2.68%
28. COCCNC(=S)Nc1cc(OC)c(NC(=O)c2ccco2)cc1OC  -3.62%
29. Cc1ccc(OCCCCNC(C)(C)C)c([N+](=O)[O-])c1.O=C(O)C(=O)O  -4.42%
30. Cc1ccc(-c2csc3ncn(CC(=O)N4CCOCC4)c(=O)c23)cc1C  -5.43%
31. COc1ccccc1C(=O)C1CCCN(C(=O)C2CCCC2)C1 (stereo not shown)  -6.06%
32. Cc1c(C(=O)NCc2ccco2)oc2ccccc12  -6.97%
33. COc1ccc(C2=NN(C(=O)CN3CCOCC3)C(c3nc4ccccc4[nH]3)C2)cc1 (stereo not shown)  -8.74%
34. Cc1cccc(OCC(=O)NNC(=O)c2cc3ccccc3oc2=O)c1  -9.32%
35. O=C(COc1ccc(Cl)cc1)N1CCN(c2ncccn2)CC1  -9.42%
36. CCN(CC)CC(=O)N1CCCC(C(=O)c2ccccc2OC)C1 (stereo not shown)  -10.3%
37. Cc1noc(C)c1COc1cccc(C(=O)NCc2ccccc2Cl)c1  -11.3%
38. COc1cc2[nH]c(=O)n(CCCC(=O)N3CC=C(c4ccccc4)CC3)c(=O)c2cc1OC  -12.9%
39. O=C(COc1ccccc1)N1CCN(C2CCCC2)CC1.O=C(O)C(=O)O  -13.2%
40. O=C(COc1ccc2ccccc2c1)N1CCCC1  -13.3%
41. COc1cc(CNCCCCO)ccc1OCc1ccccc1F.Cl  -14.2%
42. COc1ccc(-c2noc(CCC(=O)Nc3cc(OC)ccc3OC)n2)cc1  -14.7%
43. COc1cc2[nH]c(=O)n(CCCCCC(=O)N3CC=C(c4ccccc4)CC3)c(=O)c2cc1OC  -20%
44. O=C(COc1ccc(Br)cc1)N1CCCCCC1  -22.9%
45. Cl.OCCCCNCc1cc(Br)ccc1OCc1ccccc1F  -24.7%
46. CC1CC(C)CN(CCCNC(=O)CN2C(=O)c3cccnc3Oc3ccc(Cl)cc32)C1 (stereo not shown)  -30.7%
47. COc1ccc(S(=O)(=O)N2CCOCC2)cc1C(=O)N1CCCCC1  -31.6%
48. Cc1c(C(=O)N(Cc2ccco2)Cc2cccs2)oc2ccccc12  -34.2%
49. CC1CN(C2CCN(C(=O)COc3ccc(Cl)cc3)CC2)CC(C)O1.O=C(O)C(=O)O (stereo not shown)  -38%
50. O=C(COc1ccc2cc(Br)ccc2c1)N1CCCC1  -50.1%
51. CN(C)CCCN1c2ccc([N+](=O)[O-])cc2CCc2cc([N+](=O)[O-])ccc21  -50.3%
52. COc1ccccc1C(=O)C1CCCN(C(=O)c2cc(CC(C)C)nc(C)n2)C1 (stereo not shown)  -60.5%
53. Cl.OCCCCNCc1cc(Br)ccc1OCc1ccccc1  -61.8%
54. Cc1ccc(OCC(=O)NCCN2CCN(C(=O)COc3ccc(C)cc3)CC2)cc1  -65.9%
55. COc1cccc2c1[C@@H]1CN(CCCCn3c(=O)[nH]c4c(sc5ncc(-c6ccccc6)nc54)c3=O)C[C@@H]1CO2.Cl  -67.6%
56. CCOC(=O)N1CCC(N2CCCC(C(=O)c3ccccc3OC)C2)CC1 (stereo not shown)  -67.7%
57. Cc1ccccc1C(=O)Nc1c(C(=O)N(CCN(C)C)Cc2ccco2)oc2ccccc12  -79.7%
58. COc1ccccc1C(=O)Nc1c(C(=O)N(CCN(C)C)Cc2ccco2)oc2ccccc12  -82.7%
59. O=C(COc1ccc(Cl)cc1)N1CCN(C2CCCC2)CC1.O=C(O)C(=O)O  -83.2%
60. O=C(COc1ccc(Br)cc1)N1CCN(c2ncccn2)CC1  -83.7%
61. CCOC(=O)N1CCC(N2CCCC(C(=O)c3cc(F)ccc3OC)C2)CC1 (stereo not shown)  -86.7%
